Over roughly 1,600 compounds, “plate-normalized OD600 growth (mean of duplicates)” has its median near 0.31; the lowest 2% begin near 0.23. The sample holds the lowest values, similar compounds and a random draw of the others, so the mix is not that of the screen.
Tested on: Escherichia coli BW25113
Assay: plate-normalized OD600 growth (mean of duplicates) (OD600 (normalized)); higher = more growth (less inhibition)
Conditions: 10 µM
Method: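 E. coli BW25113 in LB (100 µl, 96-well, no shaking) was exposed to 10 µM of each compound (here the ChemBridge subset of a ~30,000-member library) and grown at 37°C for 24 h or 15°C for 48 h, in duplicate. Growth was read as OD600 and the duplicate ODs were normalized across screening plates to correct plate-to-plate variation.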

Structure (SMILES)	plate-normalized OD600 growth (temperature: 15°C, 48 h)	plate-normalized OD600 growth (temperature: 37°C, 24 h)
CCSC1=C(C#N)C(c2ccc(Cl)cc2Cl)CC(=O)N1 (stereo not given)	0.255	0.65
C=CCOc1ccccc1CN1CCCN(C)CC1	0.217	0.595
O=C1c2ccccc2C(=O)C1c1nc2ccccc2[nH]1	0.269	0.667
O=Cc1ccc(-c2ccc(Cl)c(C(=O)O)c2)o1	0.268	0.622
COc1ccc(N(C(=O)c2ccc(F)cc2)C2=CC3CCC(C2)N3C)cc1 (stereo not given)	0.247	0.619
CCN(CC)C(=O)c1ccc([N+](=O)[O-])o1	0.247	0.627
CN(C)c1ccc(CN2CCc3c([nH]c4ccccc34)C2)cc1	0.275	0.622
COc1ccc(NC(=O)c2ccccc2OC)cc1OC	0.248	0.615
CC(=O)N1c2ccccc2NC2=C(C(=O)CC(C)(C)C2)C1c1cccn1C (stereo not given)	0.253	0.612
C/C=C(\C)CN1CCN(CCOCCO)CC1	0.269	0.664
Cc1ccccc1CN(C)C1CCN(C)CC1	0.256	0.628
Cc1[nH]nc2c1C(c1ccccc1I)C(C#N)=C(N)O2 (stereo not given)	0.233	0.613
N#CSCCCCOc1ccccc1Cl	0.251	0.605
CCC(CO)NC1=C([N+](=O)[O-])C(=O)CC(C)(C)C1 (stereo not given)	0.282	0.666
CCOC(=O)N1CCN(Cc2cc(C)ccc2C)CC1	0.266	0.646
CN(C)c1ccc(CN2CCc3ccccc3C2)cc1	0.244	0.619
COc1ccc(NCc2ccc(Cl)cc2Cl)cc1OC	0.22	0.625
Cc1nnc(Sc2ccc(C=O)o2)s1	0.227	0.604
CC(=O)Nc1cccc(NC(=O)Nc2cccc(Cl)c2)c1	0.236	0.585
CCC1CCC(NCc2cccc(OC)c2OC)CC1 (stereo not given)	0.253	0.603
O=C(Nc1ccc(Oc2ccc(NC(=O)c3cccnc3)cc2)cc1)c1cccnc1	0.27	0.629
O=C(c1ccccc1[N+](=O)[O-])N1CCN(C(c2ccccc2)c2ccccc2)CC1	0.259	0.627
CCC1CCCCN1C(=O)c1cccc([N+](=O)[O-])c1C (stereo not given)	0.247	0.612
O=C(NC1CCCCCC1)c1ccc([N+](=O)[O-])cc1	0.212	0.629
c1ccc(CCCN2CCOCC2)cc1	0.251	0.615
NC(=O)CCC(=O)NC12CC3CC(CC(C3)C1)C2	0.227	0.599
N#CCCS(=O)(=O)c1ccc(Br)cc1	0.258	0.63

Structure (SMILES)	plate-normalized OD600 growth (temperature: 15°C, 48 h)	plate-normalized OD600 growth (temperature: 37°C, 24 h)
COc1ccc(NC(=O)Nc2ccc(F)c(Cl)c2)cc1	0.283	0.58
Cc1cc(C)n(-c2nc(-c3ccc(F)cc3)cs2)n1	0.254	0.625
Cc1ccc(NCc2ccc([N+](=O)[O-])cc2)cc1C	0.237	0.605
Cc1cc(C)n(C(=O)c2ccccc2F)n1	0.251	0.635
Cc1nonc1NC(=O)Nc1ccncc1	0.18	0.615
O=[N+]([O-])c1ccc(CNC2CCCC2)cc1	0.254	0.621
Cc1ccccc1C(=O)Nc1ccc(Br)cc1	0.282	0.631
c1ccc(CN2C3=NCCCN3c3ccccc32)cc1	0.249	0.625
O=C(CC1Nc2ccccc2NC1=O)Nc1ccc(Cl)cc1 (stereo not given)	0.215	0.6
Cc1ccc(OCCCNC(C)(C)C)cc1	0.244	0.608
O=C(Nc1ccccc1F)c1ccc([N+](=O)[O-])o1	0.201	0.592
CCN(CCN(C)C)C1CCCCCC1	0.26	0.618
CN1CCCN(Cc2cc(F)ccc2F)CC1	0.273	0.623
CCOc1ccc(Br)cc1/C=C(\C#N)c1nc2ccccc2[nH]1	0.255	0.657
CN1CCCN(Cc2ccc([N+](=O)[O-])o2)CC1	0.258	0.607
O=C(Nc1ccc(F)cc1F)c1cccc(Br)c1	0.259	0.605
O=C(Nc1ccccc1NC(=O)c1ccccc1F)c1ccccc1F	0.263	0.627
CCOc1ccc(-c2ncnn2-c2ccc([N+](=O)[O-])cc2)cc1	0.222	0.625
CN1CCCC1CCNC1CC2CCC1C2 (stereo not given)	0.299	0.637
CC1(C)CC(=O)C2=C(C1)Nc1ccccc1NC2c1ccc(Br)cc1 (stereo not given)	0.275	0.627
COc1cccc(NC(=O)c2ccncc2)c1	0.261	0.618
CCOc1ccc(C(=O)Nc2ccc(S(=O)(=O)Nc3nccs3)cc2)cc1	0.241	0.613
CN1CCCN(Cc2cccc([N+](=O)[O-])c2)CC1	0.22	0.627
Cc1cccc(NC(=O)COc2ccc(C)c(C)c2)c1	0.237	0.601
CC(C)(C)c1ccccc1OCCCCSC#N	0.209	0.619
O=C1CCCc2c1nc(-c1ccccc1)n2O	0.272	0.662
CC1(C)CC(=O)C=C(Nc2ccc(F)c(F)c2)C1	0.247	0.617

Structure (SMILES)	plate-normalized OD600 growth (temperature: 15°C, 48 h)	plate-normalized OD600 growth (temperature: 37°C, 24 h)
COc1ccc(CNC2C3CC4CC(C3)CC2C4)c(OC)c1 (stereo not given)	0.224	0.615
O=C(c1cccnc1)N1CCN(C(=O)c2ccco2)CC1	0.24	0.631
COc1cccc(-c2nc(Cc3ccc(Cl)cc3)no2)c1	0.253	0.601
Cc1cc(=O)[nH]c(SCC(=O)Nc2ccc(Br)cc2)c1C#N	0.214	0.594
CN(C)/C=C/c1c(C=O)c2cc([N+](=O)[O-])ccc2n1C	0.238	0.596
CC(=O)NC(C)(CC(=O)c1ccccc1)c1ccccc1 (stereo not given)	0.227	0.639
Cc1ccc(C2C(C#N)=C(N)Oc3n[nH]c(C)c32)s1 (stereo not given)	0.246	0.658
Cc1nc(C)c(-c2cc(C)c3c(C)nc(C)nc3n2)c(N)n1	0.252	0.617
Cc1cc(=O)[nH]c2ccc([N+](=O)[O-])cc12	0.244	0.609
COc1ccc(CN2CCCN(C)CC2)cc1Br	0.229	0.632
O=C(CC1Nc2ccccc2NC1=O)Nc1ccccc1 (stereo not given)	0.24	0.597
Cc1ccc(-c2csc(Nc3ccc(F)cc3)n2)cc1C	0.218	0.604
COc1cc(C)c(N)cc1C(C)C	0.226	0.6
COc1ccc(S(=O)(=O)N2CCN(Cc3cccc(F)c3)CC2)cc1	0.245	0.614
CC1(C)CC(=O)C2=C(C1)Nc1ccccc1NC2c1ccccc1F (stereo not given)	0.25	0.618
c1cncc(-c2nc3c4c5c(sc4ncn3n2)CCCC5)c1	0.261	0.628
CCCN(CCO)Cc1ccccc1F	0.235	0.589
CCOc1ccccc1N1CCN(C(=O)c2ccccc2C)CC1	0.287	0.646
COc1ccc(N/C=C(/c2cc(O)ccc2O)[N+](=O)[O-])cc1	0.255	0.624
O=C(Nc1cccc([N+](=O)[O-])c1)c1cc(S(=O)(=O)Nc2ccccc2)ccc1Cl	0.256	0.621
O=C(COc1ccc(Cl)cc1Cl)Nc1ccc(C(=O)O)cc1	0.261	0.618
COc1ccc(-c2csc(N)n2)cc1Br	0.26	0.647
NNC(=O)c1cc(-c2ccc([N+](=O)[O-])cc2)nc2ccccc12	0.251	0.647
CC(C)CS(=O)(=O)c1cccs1	0.253	0.616
C=C(C)CN(CC)C1CCN(C(C)=O)CC1	0.226	0.627
CCC1CCCCN1C(=O)c1cccs1 (stereo not given)	0.225	0.613
CCOc1ccc(Nc2nc(-c3ccc(C)c(C)c3)cs2)cc1	0.248	0.605

Structure (SMILES)	plate-normalized OD600 growth (temperature: 15°C, 48 h)	plate-normalized OD600 growth (temperature: 37°C, 24 h)
Cc1cccc(-c2nc(-c3cccnc3)no2)c1	0.244	0.605
NCC(=O)Nc1ccc(Br)cc1	0.227	0.606
COc1cccc(N2CCN(CC3CC4C=CC3C4)CC2)c1 (stereo not given)	0.296	0.627
COc1ccc(Cc2ccc(OC)c(N)c2)cc1N	0.254	0.632
COc1ccc(Cl)cc1NC(=O)c1ccccc1Br	0.222	0.627
COc1ccc(Nc2nc(-c3ccc(F)cc3F)cs2)cc1	0.251	0.633
O=C(Nc1ccncc1)c1ccc(Cl)cc1Cl	0.263	0.623
CC(C)(C)C(=O)ON1C(=O)c2ccccc2C1=O	0.25	0.616
O=C(O)CSc1cccc(C(=O)Nc2ccc(Br)cc2)c1	0.249	0.611
COc1ccc2nc3c(nc2c1)C(=O)c1ccccc1-3	0.234	0.611
[O-][n+]1onc2c(-c3ccccc3)nnc(-c3ccccc3)c21	0.254	0.616
CC(=O)c1ccc(NS(=O)(=O)c2cc(S(=O)(=O)c3ccccc3)ccc2C)cc1	0.278	0.649
O=C(O)c1ccc(NS(=O)(=O)c2cccc(C(=O)Nc3ccccc3)c2)cc1	0.245	0.603
CC1(C)CC(=O)C2=C(C1)Nc1ccccc1NC2c1ccc([N+](=O)[O-])s1 (stereo not given)	0.231	0.604
Cc1ccsc1CN1CCN(c2ccc([N+](=O)[O-])cc2)CC1	0.256	0.634
Cc1n[nH]c(C)c1CCCCOc1ccc(Br)cc1	0.216	0.601
Cn1c2ccccc2c2nc3ccc([N+](=O)[O-])cc3cc21	0.249	0.639
Nc1ccc(Br)cc1-c1nc2ccccc2[nH]c1=O	0.254	0.608
CSc1nc(C)c(C(C)=O)cc1C#N	0.244	0.621
Cc1ccc(S(=O)(=O)N(CC(=O)O)c2cccc(Cl)c2)cc1	0.268	0.636
CC1CCCC(C)N1C(=O)Cc1ccccc1 (stereo not given)	0.233	0.611
CCCCOc1ccc(CN2CCC(O)CC2)cc1	0.272	0.664
N#Cc1c(NC(=O)c2cc3ncc(Br)cn3n2)sc2c1CCCC2	0.263	0.623
O=[N+]([O-])c1ccc(N2CCN(Cc3ccc(Br)s3)CC2)cc1	0.242	0.58

— the supplement of paper PMC4371806
